SMILES strings stand for the structures. Active and inactive are the calls of the source. The calls were made as follows: active = hit-call score of the fitted dose curve at least 0.9, where 1 is the maximum; inactive = score below 0.9.

The first assay in a line: CCTE_Shafer_MEA_acute_burst_number: CCTE's Neural Acute Assay for Single-Electrode Bursts, Shafer Lab (AID 2284013). The method, boiled down: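 Percent change in single-electrode burst number per well, from 40-min recordings taken before and after adding compound (0.03-40 uM) to primary rat cortical neurons on MEA plates at DIV 13 or 15, 37 C.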
As for `CC(CN=Cc1ccccc1O)N=Cc1ccccc1O` (stereo not given), the outcome was inactive.

Regarding `CCOC(=O)C(C#N)=C(c1ccccc1)c1ccccc1`, the result was inactive.

As to `COCCc1ccc(OCC(O)CNC(C)C)cc1` (stereo not given), the call was inactive.

Consider `O=C(Nc1ccc2c(O)c(N=Nc3ccc(N=Nc4ccc(S(=O)(=O)O)cc4)cc3)c(S(=O)(=O)O)cc2c1)c1ccccc1`, for which the outcome was inactive.

`CC1(C)CCC[C@]2(C)[C@H]3CCO[C@]3(C)CC[C@@H]12`: the outcome was inactive.

For `CCCCCCC(CO)CCCC` (stereo not given), the outcome was inactive.

With `C=CC(C)(O)CCC=C(C)C` (stereo not given), the outcome was inactive.

For the molecule `Oc1c(Cl)cc(Cl)c(Cl)c1Cc1c(O)c(Cl)cc(Cl)c1Cl`, the call was inactive.

Regarding `CN(C)C(=S)SC(=S)N(C)C`, the outcome was inactive.

Take `O=CN1CCOCC1`: the molecule was called inactive.

The next assay is described as follows: CCTE_Shafer_MEA_acute_burst_duration_mean: CCTE's Neural Acute Assay for Mean Burst Duration, Shafer Lab (AID 2284014).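 Also: hits are decreases in mean burst duration relative to DMSO controls.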 The method, boiled down:
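Rat cortical cultures, DIV 13/15; 40 min baseline, then 40 min with compound (0.03-40 uM), 37 C. Spikes: 300-5000 Hz band-pass, 8x rms threshold. Read-out: % change in mean single-electrode burst duration, DMSO-referenced, loss direction.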
Take `CC(CN=Cc1ccccc1O)N=Cc1ccccc1O` (stereo not given): the molecule was classed as inactive.

As to `CCOC(=O)C(C#N)=C(c1ccccc1)c1ccccc1`, the result was inactive.

In the case of `COCCc1ccc(OCC(O)CNC(C)C)cc1` (stereo not given), the result was inactive.

For `O=C(Nc1ccc2c(O)c(N=Nc3ccc(N=Nc4ccc(S(=O)(=O)O)cc4)cc3)c(S(=O)(=O)O)cc2c1)c1ccccc1`, the result was inactive.

For the molecule `CC1(C)CCC[C@]2(C)[C@H]3CCO[C@]3(C)CC[C@@H]12`, the outcome was inactive.

As for `CCCCCCC(CO)CCCC` (stereo not given), the molecule was classed as inactive.

Take `C=CC(C)(O)CCC=C(C)C` (stereo not given): the call was inactive.

On to `Oc1c(Cl)cc(Cl)c(Cl)c1Cc1c(O)c(Cl)cc(Cl)c1Cl`, for which the molecule was classed as inactive.

On to `CN(C)C(=S)SC(=S)N(C)C`, for which the result was inactive.

Consider `O=CN1CCOCC1`, for which the result was inactive.

Another assay can be described thus: CCTE_Shafer_MEA_acute_per_burst_spike_number_mean: CCTE's Neural Acute Assay for Average Number of Spikes Per Burst, Shafer Lab (AID 2284015).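 Also: hits are decreases in mean spikes per burst versus baseline.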 In a few lines:
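We recorded spontaneous network firing of rat cortical neurons for 40 min before and 40 min during exposure to compound at 0.03-40 uM, at 37 C. Spikes were detected adaptively at 8x rms noise, and the change in average spikes per burst was fitted against DMSO.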
As usually defined, the AC50 is the midpoint of the concentration-response curve, whichever way the signal moves. For the molecule `CC(CN=Cc1ccccc1O)N=Cc1ccccc1O` (stereo not given), the half-maximal activity concentration (AC50) is 15 µM (active).

Take `CCOC(=O)C(C#N)=C(c1ccccc1)c1ccccc1`: the result was inactive.

For `COCCc1ccc(OCC(O)CNC(C)C)cc1` (stereo not given), the outcome was inactive.

In the case of `O=C(Nc1ccc2c(O)c(N=Nc3ccc(N=Nc4ccc(S(=O)(=O)O)cc4)cc3)c(S(=O)(=O)O)cc2c1)c1ccccc1`, the outcome was inactive.

On to `CC1(C)CCC[C@]2(C)[C@H]3CCO[C@]3(C)CC[C@@H]12`, for which the call was inactive.

Consider `CCCCCCC(CO)CCCC` (stereo not given), for which the outcome was inactive.

Turning to `C=CC(C)(O)CCC=C(C)C` (stereo not given), the molecule was classed as inactive.

Consider `Oc1c(Cl)cc(Cl)c(Cl)c1Cc1c(O)c(Cl)cc(Cl)c1Cl`, for which the AC50 is 0.155 µM (active).

Take `CN(C)C(=S)SC(=S)N(C)C`: the outcome was inactive.

Regarding `O=CN1CCOCC1`, the outcome was inactive.

A further assay can be described thus: CCTE_Shafer_MEA_acute_interburst_interval_mean: CCTE's Neural Acute Assay for Mean Interburst Interval, Shafer Lab (AID 2284016).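 Also: percent change of mean interburst interval versus each well's own pre-dose baseline; curves fitted for decrease in interburst interval relative to DMSO.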 In a few lines:
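MEA recording of spontaneous network bursting in primary rat cortical cultures; mean interburst interval was compared before and after a 40-min compound exposure (0.03-40 uM) and expressed as percent change, relative to DMSO.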
Regarding `CC(CN=Cc1ccccc1O)N=Cc1ccccc1O` (stereo not given), the result was inactive.

In the case of `CCOC(=O)C(C#N)=C(c1ccccc1)c1ccccc1`, the call was inactive.

As to `COCCc1ccc(OCC(O)CNC(C)C)cc1` (stereo not given), the molecule was called inactive.

On to `O=C(Nc1ccc2c(O)c(N=Nc3ccc(N=Nc4ccc(S(=O)(=O)O)cc4)cc3)c(S(=O)(=O)O)cc2c1)c1ccccc1`, for which the AC50 was 15 µM (active).

As for `CC1(C)CCC[C@]2(C)[C@H]3CCO[C@]3(C)CC[C@@H]12`, the outcome was inactive.

In the case of `CCCCCCC(CO)CCCC` (stereo not given), the half-maximal activity concentration (AC50) was 15 µM (active).

Regarding `C=CC(C)(O)CCC=C(C)C` (stereo not given), the AC50 was 15 µM (active).

For the molecule `Oc1c(Cl)cc(Cl)c(Cl)c1Cc1c(O)c(Cl)cc(Cl)c1Cl`, the AC50 is 0.122 µM (active).

Regarding `CN(C)C(=S)SC(=S)N(C)C`, the molecule was called inactive.

Consider `O=CN1CCOCC1`, for which the result was inactive.

For the origin of these results see PubChem BioAssay (EPA / NIEHS).
